This excerpt belongs to a sample that is enriched for hits.
ST2 inh = inhibitors of human ST2 (IL1RL1) binding to IL-33, primary screen, biochemical, AlphaLISA | inhibition, % for hits at 17 µM | AlphaLISA ST2-Fc/biotin-IL-33 interaction, 1 h | Interleukin-1 receptor-like 1 (Homo sapiens), Q01638 | AID 1259354, 2018 | 78,000 tested, 2.3% active; in the data active means inhibition above about 30%
Target sequence (Q01638 whole entry, looked up): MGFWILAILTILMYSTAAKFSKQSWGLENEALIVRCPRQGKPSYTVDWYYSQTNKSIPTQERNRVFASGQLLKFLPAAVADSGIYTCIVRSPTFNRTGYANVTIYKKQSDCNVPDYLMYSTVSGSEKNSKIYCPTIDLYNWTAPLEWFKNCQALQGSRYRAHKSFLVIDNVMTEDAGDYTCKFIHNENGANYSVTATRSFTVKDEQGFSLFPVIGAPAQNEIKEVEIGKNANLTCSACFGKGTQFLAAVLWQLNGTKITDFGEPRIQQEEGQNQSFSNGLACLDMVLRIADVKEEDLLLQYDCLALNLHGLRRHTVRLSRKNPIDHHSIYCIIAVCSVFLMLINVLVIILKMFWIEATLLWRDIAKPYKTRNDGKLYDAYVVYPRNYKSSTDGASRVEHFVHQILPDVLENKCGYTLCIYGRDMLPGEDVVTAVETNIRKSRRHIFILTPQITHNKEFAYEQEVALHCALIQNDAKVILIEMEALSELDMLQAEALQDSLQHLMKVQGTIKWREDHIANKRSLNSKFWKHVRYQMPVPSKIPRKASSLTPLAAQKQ
The depositor's hits bear a star; ! = not confirmed by another sample.

Results for O=S(=O)(c1ccc(F)cc1)N1CCN(Cc2c[nH]c3ccccc23)CC1 ?
ST2 inh: inactive

What do the screens show for `CCCN(CCC)S(=O)(=O)c1cc(Br)cc2c1N(C(=O)C1CC1)CC2`?
ST2 inh: inactive

How did COc1ccc(/C=C2\C(=O)Nc3ccc(Br)cc32)cc1O do in these assays?
ST2 inh: inactive

What do the screens show for `CCCC(=O)Nc1ccccc1C1(C)CC1`?
ST2 inh: inactive

What do the screens show for `O=C(C1c2ccccc2C(=O)N2CCc3ccccc3C12)N1CCCCC1` (stereo not drawn)?
ST2 inh: inactive

Results for O=C1CC(c2cccs2)CC2=C1C(c1cccc(F)c1)Nc1ccccc1N2 (stereo not drawn) ?
ST2 inh: 30.0%*

Results for Cc1nn(Cc2ccc(F)cc2)c(C)c1NC(=O)CCCn1nc([N+](=O)[O-])c(Cl)c1C ?
ST2 inh: inactive

What do the screens show for `CCN(CC)CCCNc1c2c(c(C#N)c3nc4ccccc4n13)CCC2`?
ST2 inh: 42.0%*

What do the screens show for `CSCCOc1nc2c(c(=O)n(C)c(=O)n2C)n1Cc1ccccc1Cl`?
ST2 inh: inactive

Results for CCn1ccnc1CN(C)Cc1cn[nH]c1-c1cc2ccccc2o1 ?
ST2 inh: inactive

How did COc1ccccc1C1C(C(=O)Nc2ccccn2)=C(C)NC2=C1C(=O)CCC2 (stereo not drawn) do in these assays?
ST2 inh: inactive

What do the screens show for `C[C@@H](c1ccccc1)N1C(=O)[C@@H]2CN(C(=O)COCC(=O)O)CCN2C1=O`?
ST2 inh: inactive

What do the screens show for `CC(=O)Nc1ccccc1-c1ccc(C)o1`?
ST2 inh: inactive

How did Cn1ccnc1CN1CCCC(CCC(=O)NCc2ccccc2Cl)C1 (stereo not drawn) do in these assays?
ST2 inh: inactive

What do the screens show for `N#Cc1ccc(/C=C2\NC(=O)N(Cc3ccc(Cl)cc3)C2=O)cc1`?
ST2 inh: 30.0%*

What do the screens show for `Cc1ccc(OCCCN(C)C(=O)c2cn(-c3ccccc3)nn2)c(C)c1`?
ST2 inh: inactive

Results for Cc1ccc2[nH]cc(-c3ccc(C(=O)NCCCc4ccccn4)cn3)c2c1 ?
ST2 inh: inactive

How did O=C(CS(=O)(=O)c1cn(Cc2ccc(F)cc2)c2ccccc12)N1CCCCCC1 do in these assays?
ST2 inh: inactive

What do the screens show for `Cc1cc(C)cc(NC(=O)CSc2cn(CCNC(=O)c3ccccc3F)c3ccccc23)c1`?
ST2 inh: inactive

How did Cc1ccc(-n2cnc3sc4c(c3c2=O)CCCC4)cc1 do in these assays?
ST2 inh: inactive

How did O=C(C1Cc2ccccc2CN1S(=O)(=O)c1cccs1)N1CCOCC1 (stereo not drawn) do in these assays?
ST2 inh: inactive

Results for COc1cccc(-n2cc(CN(C)C(=O)c3nn(C)c4c3CCCC4)cn2)c1 ?
ST2 inh: inactive

What do the screens show for `O=C(Nc1cccc(C(F)(F)F)c1)N[C@H]1[C@H](O)[C@@H](N2CCCCC2)[C@@H]2OC[C@H]1O2`?
ST2 inh: inactive

What do the screens show for `CCC(C)Nc1ncnc2sc(C)c(S(=O)(=O)N3CCC(C)CC3)c12` (stereo not drawn)?
ST2 inh: inactive

Results for CCOC(=O)N1CCN(C2CCCN(C3CCN(c4ccc(OC)cc4)CC3)C2)CC1 (stereo not drawn) ?
ST2 inh: inactive

What do the screens show for `C=CCn1c(CCCNC(=O)c2ccc(F)cc2)nc2ccccc21`?
ST2 inh: inactive

How did Oc1c(C=NCc2ccc(F)cc2)[nH]c2ccc(Br)c(Cl)c12 do in these assays?
ST2 inh: 39.0%*

How did COc1cc(N=c2c([N+](=O)[O-])nn(-c3ccccc3)n2O)cc(OC)c1 do in these assays?
ST2 inh: inactive

Results for O=C(CCC(=O)NC1CCCCCC1)NC1CCCCCC1 ?
ST2 inh: inactive

How did CCN(C(=O)c1cc2cc3ccc(OC)cc3nc2s1)c1cc(OC)ccc1OC do in these assays?
ST2 inh: 31.0%*

What do the screens show for `COc1ccc(/C=C2/SC(=O)N(CC(=O)Nc3cc(C)on3)C2=O)cc1OC`?
ST2 inh: 35.0%*

Results for COc1cccc2c1NC(c1ccc(Br)cc1)C1CC=CC21 (stereo not drawn) ?
ST2 inh: 33.0%*

How did O=C1C2C3c4ccccc4C(c4ccccc43)C2C(=O)N1c1ccc2c(c1)OCO2 (stereo not drawn) do in these assays?
ST2 inh: inactive

How did c1ccc(CN2CCN(C3CCCCCC3)CC2)cc1 do in these assays?
ST2 inh: inactive

Results for COc1cccc(Nc2nc(-c3ccc(F)cc3)cs2)c1 ?
ST2 inh: inactive

What do the screens show for `CC(=O)c1ccccc1-c1ccc2ccccc2n1`?
ST2 inh: inactive

What do the screens show for `COc1cccc(NC(=O)CCC2CCN(C3C4CC5CC(C4)CC3C5)CC2)c1` (stereo not drawn)?
ST2 inh: inactive

What do the screens show for `O=C1N(Cc2cccnc2)C(=O)C2(CCN(Cc3ccccc3Cl)CC2)N1CCc1ccccc1`?
ST2 inh: inactive

How did CC1(C)CC(C(CCN2C(=O)c3ccccc3C2=O)c2ccccc2)CCO1 (stereo not drawn) do in these assays?
ST2 inh: inactive

How did COc1cc(CC2(CCC(=O)NCc3cc4cc(Cl)ccc4[nH]3)CCC(=O)N2)ccc1F (stereo not drawn) do in these assays?
ST2 inh: inactive

Results for CC(=O)Nc1ccc(CN2C[C@H](O)C[C@H]2c2nc(CS(=O)(=O)c3ccc(F)cc3)no2)cc1 ?
ST2 inh: 74.0%*

How did COCCN1C(=O)N(Cc2cccnc2)C(=O)C12CCN(Cc1nc(-c3ccccc3)cs1)CC2 do in these assays?
ST2 inh: inactive

What do the screens show for `CC(C)OCCCNC(=O)CNC(=O)C1CCCCC1`?
ST2 inh: inactive

Results for Cc1ccc(NCC(O)Cn2c(C)c(C)c3ccccc32)cc1 (stereo not drawn) ?
ST2 inh: 36.0%*!

How did CCOC(=O)c1c(NC(=O)c2ccc(S(=O)(=O)N3CCCC3)cc2)sc2c1CCN(C)C2 do in these assays?
ST2 inh: inactive

How did CN(Cc1nc(Cc2ccccc2Cl)no1)CC1CCOCC1 do in these assays?
ST2 inh: inactive

What do the screens show for `Cn1c2c(c(=O)n(C)c1=O)C(c1ccccc1)C1=C(N2)c2ccccc2C1=O` (stereo not drawn)?
ST2 inh: inactive

What do the screens show for `c1ccc(C2Oc3ccccc3C3CC(c4cccs4)=NN32)cc1` (stereo not drawn)?
ST2 inh: 34.0%*

How did NC1=NC(=O)C(CC(=O)Nc2ccc(OC(F)F)cc2)S1 (stereo not drawn) do in these assays?
ST2 inh: inactive

Results for C[C@@H]1C(=O)O[C@H]2[C@H]1CC[C@@]1(C)Cc3sc(NC(=O)c4ccc(N(C)C)cc4)nc3[C@@H](C)[C@H]21 ?
ST2 inh: inactive

Results for Cc1cc(N2CCC(C)CC2)nc2ccc(NC(=O)c3ccc4c(c3)OCO4)cc12 ?
ST2 inh: inactive

Results for Nc1c(Br)cc(O)c2c1C(=O)c1ccccc1C2=O ?
ST2 inh: 68.0%*

What do the screens show for `COc1ccc(C2CC(C3C(=O)c4ccccc4C3=O)=NN2)cc1` (stereo not drawn)?
ST2 inh: 36.0%*

What do the screens show for `CN1CC(n2cnc(-c3ccccc3)c2-c2ccccc2C(=O)O)CCC1=O` (stereo not drawn)?
ST2 inh: inactive

Results for COc1ccc(-n2nc3c(c2NC(=O)c2ccc(OC)cc2OC)CSC3)cc1 ?
ST2 inh: inactive

How did CC(=O)c1cccc(NC(=O)C(Cc2ccccc2)N2C(=O)c3ccccc3C2=O)c1 (stereo not drawn) do in these assays?
ST2 inh: inactive

How did COC(=O)c1ccc(-n2ncnc2-c2ccc(N(C)C)cc2)cc1 do in these assays?
ST2 inh: inactive

How did COc1ccc(-c2noc([C@@H]3C[C@@H](O)CN3Cc3ccc(Cl)cc3)n2)cc1 do in these assays?
ST2 inh: inactive
